# Shown are actives, neighbours in structure and some others; about 27% of the full set was active somewhere.
# sEH activator – soluble epoxide hydrolase activators, primary screen, biochemical, human sEH; Bifunctional epoxide hydrolase 2 (Homo sapiens), P34913; purified human sEH enzymatic activity, activator screen; activation, % at 2 µM; 91,000 tested, 0.04% active; in the data active = activation above about 37%
# CYP2C19 inh – blockers of cytochrome P450 2C19 activity – biochemical, luminescence, ADME assay, primary screen | CYP2C19 Supersomes, luciferin-H EGE luminescence, 30 min | inhibition, % at 5 µM | 96,000 tested, 21% active;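 active = CYP2C19 inhibition above a set limit at 5 µM in the primary screen, cut at about 50% in these data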
# Target sequence (P33261 whole entry, looked up): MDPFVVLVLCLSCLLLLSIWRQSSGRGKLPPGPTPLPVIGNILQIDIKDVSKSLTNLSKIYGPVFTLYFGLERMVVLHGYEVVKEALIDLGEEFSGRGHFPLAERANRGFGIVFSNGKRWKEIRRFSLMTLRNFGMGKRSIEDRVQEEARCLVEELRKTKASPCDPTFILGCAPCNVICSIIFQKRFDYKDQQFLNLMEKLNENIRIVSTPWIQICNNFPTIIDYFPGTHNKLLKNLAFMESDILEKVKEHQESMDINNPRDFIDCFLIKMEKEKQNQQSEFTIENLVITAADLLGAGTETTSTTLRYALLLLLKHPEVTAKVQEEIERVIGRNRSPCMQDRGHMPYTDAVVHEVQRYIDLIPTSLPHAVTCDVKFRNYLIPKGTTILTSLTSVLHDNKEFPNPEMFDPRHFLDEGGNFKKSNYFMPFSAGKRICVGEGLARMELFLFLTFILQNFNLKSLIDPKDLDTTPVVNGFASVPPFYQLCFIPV
# CYP2C19 act – human CYP2C19 activators, primary screen, biochemical, luminescence. Cytochrome P450 2C19 (Homo sapiens), P33261. recombinant CYP2C19, luciferin-H EGE luminescence; hits give high values; 0 = fully inhibited enzyme, 1 = untreated enzyme. activation factor at 5 µM. 96,000 tested, under 10 active;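 active = activation factor of at least 2 at 5 µM in the primary screen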
# CYP2C9 act – human CYP2C9 activators, primary screen, biochemical, luminescence; recombinant CYP2C9, luciferin-H conversion; hits give high values; factor 1 = untreated enzyme, 0 = blocked; activation factor at 5 µM; 96,000 tested, 1.4% active; AID 1024, 2008;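 active = activation factor of 2 or more for CYP2C9 at a 5 µM dose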
# CYP2C9 inhib – blockers of cytochrome P450 2C9 activity – biochemical, luminescence, ADME assay, primary screen; CYP2C9 Supersomes, luciferin-H conversion; P11712; inhibition, % at 5 µM; 96,000 tested, 20% active; AID 777, 2007;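 active = blocking of liver enzyme CYP2C9 beyond about 50% at 5 µM, limit read from the data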
# sEH inhibitor – soluble epoxide hydrolase inhibitors, primary screen, biochemical, human sEH | recombinant human sEH enzymatic activity assay | inhibition, % at 2 µM | 91,000 tested, 0.34% active | AID 707, 2007; in the data active = inhibition above about 80%
# A number is an active result; n = inactive; x = not tested or not shown.
SMILES,sEH activator,CYP2C19 inh,CYP2C19 act,CYP2C9 act,CYP2C9 inhib,sEH inhibitor
CCOC(=O)c1ccc(N=Cc2nc(-c3ccccc3)oc2OC(C)=O)cc1,n,n,n,n,50.1,n
CC1CC(C)CN(CCCNC(=O)Cn2ncn3cccc3c2=O)C1 (centres undefined),n,n,n,n,n,n
CCOc1ccc(S(=O)(=O)Nc2cccc(OC)c2)cc1,n,69,n,n,56,n
Cc1cccc(N(C2C=CS(=O)(=O)C2)S(=O)(=O)c2ccccc2)c1 (centres undefined),n,n,n,n,n,n
Cc1ccn2cc(CNS(=O)(=O)c3ccc(Cl)s3)nc2c1,n,n,n,n,n,n
Cc1cc(C)c(C(=O)CSc2nnc(-c3cccnc3)n2C)c(C)c1,n,n,n,n,n,n
Cc1ccc(-c2nc(CCN3C(=O)c4ccccc4C3=O)cs2)cc1,n,52,n,n,n,n
Cc1ccc(-n2c(C)cc(C(=O)CSc3nnnn3C)c2C)cc1,n,52.7,n,n,60.8,n
O=C(Nc1ccc(N2CCOCC2)cc1)c1cccc(S(=O)(=O)N2CCCC2)c1,n,n,n,n,n,n
Cc1cccc(C)c1NC(=O)C1(N(Cc2ccco2)C(=O)CC2NC(=O)NC2=O)CCCC1 (centres undefined),n,n,n,n,n,n
COc1cccc(NC(=O)C2CCCN(S(=O)(=O)c3cccc4nsnc34)C2)c1 (centres undefined),n,50,n,n,67,n
O=C(CN1C(=O)c2cccc3cccc1c23)N1CCN(c2ccc(F)cc2)CC1,n,n,n,2.2,n,n
Cc1oc2c(c1C(=O)c1ccccc1)C(=O)C(=O)c1ccccc1-2,n,92,n,n,90,n
CC(=O)c1ccc(OCC(O)CN(C)Cc2cccs2)cc1 (centres undefined),n,n,n,n,n,n
COc1ccccc1C1CC(c2ccc(F)cc2)Nc2ncnn21 (centres undefined),n,n,n,n,n,n
O=C(Nc1ccc(F)cc1F)c1ccco1,n,n,n,n,n,n
CC(C)CCNS(=O)(=O)c1ccc(-c2ccc(S(=O)(=O)NCCC(C)C)cc2)cc1,n,n,n,n,n,n
Cc1ccc(Nc2nc(N)nc(CN3CCN(c4ccccc4)CC3)n2)cc1Cl,n,n,n,n,60,n
COC(=O)c1cc(-c2ccccc2)n(CC(=O)O)c1C,x,n,n,n,n,x
Cc1ccc2oc(=O)c3cnn(CC(=O)N4CCc5ccccc5C4)c3c2c1,n,n,n,n,n,n
COc1cc(C2c3c(oc4ccc(C)cc4c3=O)C(=O)N2c2cc(C)ccn2)cc(OC)c1OC (centres undefined),x,n,n,n,59.2,x
O=C(Cn1nc(C(F)(F)F)c2c1CCCC2)NCCN1CCOCC1,n,64,n,n,n,n
CC(C)(C)c1cc(C(=O)N2CCc3ccccc32)ccn1,n,72,n,n,53,n
COc1ccccc1NC(=O)Cn1nc(C(F)(F)F)c2c1CCCC2,x,n,n,n,n,x
Cc1cc(C)c(-c2cc(C(F)(F)F)no2)c(=O)[nH]1,n,x,x,x,x,n
SMILES,sEH activator,CYP2C19 inh,CYP2C19 act,CYP2C9 act,CYP2C9 inhib,sEH inhibitor
O=C1NCCCC1C(=O)N1CCN(C(c2ccccc2)c2ccccc2)CC1 (centres undefined),x,n,n,n,n,x
COc1ccc(S(C)(=O)=O)cc1S(C)(=O)=O,n,n,n,n,n,n
c1ccc(N2CCN(c3ccc4nncn4n3)CC2)nc1,n,89,n,n,79,n
COCCNS(=O)(=O)c1cc(-c2nn(C)c(=O)c3ccccc23)ccc1C,n,57.1,n,n,69.9,n
COc1ccc2cc(CN(CC3COCCO3)S(=O)(=O)c3ccccc3)c(=O)[nH]c2c1 (centres undefined),n,n,n,n,84.9,n
CNC(=O)C1CC(=O)N(Cc2ccc3c(c2)OCO3)C(=Nc2ccc(OC)cc2)S1 (centres undefined),n,56,n,n,n,n
Cc1noc(C)c1CSc1cc(C)c2ccccc2n1,n,86,n,n,55,n
Cc1oc(-c2ccccc2)nc1C(=O)OCC(=O)NC(=O)NCC(C)C,x,n,n,n,50.6,x
O=S(=O)(/N=C(/Nc1cc(N2CCOCC2)ncn1)c1ccc(F)cc1)c1ccccc1,n,n,n,n,n,n
COc1ccc(C2CC(c3ccc(F)cc3)Nc3nc(N)nn32)cc1 (centres undefined),x,n,n,n,n,x
O=C(CCN1C(=O)c2ccccc2S1(=O)=O)Nc1nc2c(s1)CCCC2,n,84,n,n,88,n
Cc1cc(C)cc(C(=O)N2CC(=O)Nc3ccccc32)c1,n,53,n,n,n,n
Cn1c(N)c(C(=O)NCc2ccccc2)sc1=S,x,53.2,n,n,n,x
Cc1cccc(C)c1NC1=NC2(CCCCC2)N=C(N)N1,x,n,n,n,n,x
O=C(C1CCCN1S(=O)(=O)c1ccc(Cl)cc1)N1CCOCC1 (centres undefined),n,n,n,n,n,n
CCCCCCC(C)n1cc(C(C)=O)c(=O)[nH]c1=O (centres undefined),n,n,n,n,n,n
c1coc(-c2nnc(SCc3cn4ccccc4n3)o2)c1,n,n,n,n,n,n
CC(C)N=C(NC#N)SCC(=O)NC(C)(C)C,n,n,n,n,n,n
NC(=O)COC(=O)c1cc(S(=O)(=O)N2CCOCC2)ccc1N1CCCCC1,x,n,n,n,n,x
O=C(CN1C(=O)c2ccccc2C1=O)c1ccccc1,n,n,n,n,51,n
COc1ccc(CN2CCN(C(=O)c3cccs3)CC2)cc1,x,58,n,n,n,x
C/C(N)=C(/C#N)C(=O)COC(=O)c1ccc(C)c(S(=O)(=O)N2CCCCC2)c1,n,81,n,n,62,n
CCCCOC(=O)c1[nH]c2c(c1C)C(=O)CC(c1cc(OC)c(OC)c(OC)c1)C2 (centres undefined),x,n,n,n,63,x
O=C(CC1C(=O)NCCN1C(=S)Nc1ccccc1)Nc1ccc2c(c1)OCCO2 (centres undefined),n,n,n,n,59,n
Cc1ccc(-c2nnn(CC(=O)N3CCCc4ccccc43)n2)cc1,n,n,n,n,n,n
Cc1cccc(OCC(=O)Nc2ccc3c(c2)OCCO3)c1,n,70,n,n,58,n
CCN(Cc1ccccc1)S(=O)(=O)c1ccc(S(=O)(=O)N(Cc2cccc(OC)c2)CC2CCCO2)cc1 (centres undefined),n,n,n,n,54.7,n
Cc1ccc(S(=O)(=O)CC(=O)c2ccccc2)cc1,n,n,n,2.9,n,n
CC1(C)N=C(c2cccc(F)c2)C(=O)N1,n,60.2,n,n,n,n
CCCC1(CCC)NC(=O)N(CC(=O)Nc2cccc(OC)c2)C1=O,n,n,n,n,n,n
